Here are results for 16 molecules from PMC12864922, “TDP-43 directly inhibits mRNA accumulation in neurites through modulation of mRNA stability”.

The labels stand for the following.
B1: ENSMUSG00000029028.179|Lrrc47|115:119 (ssRNA)
RNA: GGGAGUUCUACAGUCCGACGAUCGCUUCGAUAUCCGCAUGCUAACAGAUGCUUCGUGGACUGUGCCUCACACAUGGCCCUGCAGGCUCCAUGUCAGCGUGUCCCACUAUUCAUGUCCCAUCUCUGUGCAUCCUGACUGCGCACAUCCCAUCUCCGCAACACAACGCAUCUGUACCAGCACACAGCUGCCAUCCCUCGAGCCACAGUGCCUGGUCCUAAGGACCCAGCAGCUGCACAGAGGACUUGGUGGCCCCGUGCCUUGCCAUCUGGCUGAGAAGAGAACCAGACCCUCAGCCUUCCCCCUCUCUUGCGGUCGCACUAGUGUGGAAUUCUCGGGUGUCAAGG
B2: ENSMUSG00000058297.511|Spock2 (ssRNA)
RNA: GGGAGUUCUACAGUCCGACGAUCGCUUCGAUAUCCGCAUGCUAAGGAGGCAAAGUUGGUGAGAGUCCUGGGACAUCUUACCCCCAGUGUUCCACAGGAGUCGUGACCACGUGUGAUGGGUGGGCACAGGUCUGCCUUGCUCCAGCCCCCUCCCUUGGUUUCUGUUGGUACCCAUUUGGCUUUUAUCUGCUUUCUGCUUCACCACUAAGUGCGUAGGUGGGGUCUUUUGAUAUCGGCUCCCCAAAGCCCAAGCCCACAGCCCUAGGAGAGAACCAGGGGCCCAUCUUUGACACCUGGGCCAUCACUCUUGCGGUCGCACUAGUGUGGAAUUCUCGGGUGUCAAGG
B3: ENSMUSG00000090935.640|Synj2bp|188:194 (ssRNA)
RNA: GGGAGUUCUACAGUCCGACGAUCGCUUCGAUAUCCGCAUGCUAAGAAUAAAGUAUUUUCCUAGGACUACAUAGUUGGUAAAAGAGAAUCAUGAUUUAAACUCUGGACUAUGGAUGGCAGUAUCAGUAAUAUUCCCUCAUAGCUAGCAGUCCUCAUGCAAGGUCUCUGAACAAAAGCAACGUAUCACCUGCAAAUGCUUGGGUUUCAUCCCAUUCUUAUGGAGUGAGAUGACACACACCCAGCCAGCAACUCUGUCCUUCUAGGUAACUGGUUCAUGCUGAACCUUGAGAUUCACCACUGUCAGCUCUUGCGGUCGCACUAGUGUGGAAUUCUCGGGUGUCAAGG
B4: ENSMUSG00000032194.203|Kank2|47:51 (ssRNA)
RNA: GGGAGUUCUACAGUCCGACGAUCGCUUCGAUAUCCGCAUGCUACUGCACCUUUCUCUAACUGGGGUUCCUUUCUGGCCCCAGGAUCUCACACACGUUCGUGGGGGGAUUUUGUUGUUGUUUCUUUGUUUCUUUUCUUCAUAAAGAAGAAAAAGGAAACAACUUCUAGAUGUGCCUUGCGAUAGGGAGGACUUUGUCCUCUCAAGUCUCCCUGUCGUAUCCAGAUCACAGCUGAACCCACUGGGCCUUGGCGCCAAACCUCAGCAGGGCAGCAUUGAGACUCAUGGACUAAAGGAAAGUGUUCACUCUUGCGGUCGCACUAGUGUGGAAUUCUCGGGUGUCAAGG
B5: ENSMUSG00000004113.196|Cacna1b (ssRNA)
RNA: GGGAGUUCUACAGUCCGACGAUCGCUUCGAUAUCCGCAUGCUACUGGCUCCUCUGCUCAACCAAGUGCCUGAUCUCUGGCUCUGAGCAUCGUGGAUGAGGUACGGCCUCAGGAAGCAUCGGGUGGAUUGGGUGGGAGCUGCUCAGAGCAGCACGGGGGCUUGUGUCUUAGGGACAUUGACAGUGUCCAUCAGCAUGUCAGAGAAGCAGCUGUAGUGCCCGUGUUUCUCCCUGAGUCAUGGGUUCUGAAGAAGCCAGAGCGGCACAAUGCGUGCUUGCAUGAGGCACUUUCAGCCUUUUUAAAUCUCUUGCGGUCGCACUAGUGUGGAAUUCUCGGGUGUCAAGG
B6: ENSMUSG00000061578.342|Ksr2 (ssRNA)
RNA: GGGAGUUCUACAGUCCGACGAUCGCUUCGAUAUCCGCAUGCUAUGCCCUUAAGCUAGGGUCCUUCAAGCAUCCACAGACUUAGAGUGUGGUGGUAACAUGCUUGUAAUCCUGGCACUCUGGAGGCUGAGGCAGGAGGAUAACAAGUCUAGACUAUAUAUGAUUUCUGAGGGUCUGUUAGUGAAUAAGUACCUGGAUGACAUGGGACAAGUCCCAGCCUUCCCUGCUCCUGCGCUGCUCUUCCUCUUAUGGGAUAGGGUCUAGGUCAAAUGUCACCUCUUCACUCUUGCUCUUUCCUGACCUCCCUCUUGCGGUCGCACUAGUGUGGAAUUCUCGGGUGUCAAGG
B7: ENSMUSG00000028439.70|Fam219a|208:212 (ssRNA)
RNA: GGGAGUUCUACAGUCCGACGAUCGCUUCGAUAUCCGCAUGCUAAAGGCCAGGAGGCCAAAUGUAAGCGUUGGGUGAAGGGAUCACAGGGCCGGAAGGUUGGCCCCAGCCAGUGAAGCCAUGAAUCCCCCCCAAGCCCGGCUUGGAAAGGAAGGAAAGGGGUUUUGAGAAGAAAAGGAUCCAAGCAAUGGGGGCAGUUCUCACACCUCAGAGCCCCUCUCCCCAAACCCUGUGCCAGCCCAUAUACCUAUUACACAUUUCCCCUCAUCUCCAGAUGGGAAGCCUGGCAGCGCUGUCCAAAGGGACUCUUGCGGUCGCACUAGUGUGGAAUUCUCGGGUGUCAAGG
B8: ENSMUSG00000031028.481|Tub (ssRNA)
RNA: GGGAGUUCUACAGUCCGACGAUCGCUUCGAUAUCCGCAUGCUAUGAGCAGGCGACUGUCAAGGAAGUGUGUUGUCAGUUCACUGGAGGAGGAGCUGAGAUGUGCACCCUUUUAAAUGAACAUGGGGUGGUGAUGGUGCCUUAACAAUCUUGACACUAAGGUGAAGCAAGCAAGUAAGGUGUGUGCCUCUGGGAAGACAGGAGUCGGAAGCCAAGGUGUGUGGCAACAGUCUGGAAGAGAGCUUUUGGUAAUCAUACCGUCUUCAGUGACAAGGCAACAAUGCUGUAAAGUGGGUUUGUUUGGUCUCUUGCGGUCGCACUAGUGUGGAAUUCUCGGGUGUCAAGG
B9: ENSMUSG00000031028.478|Tub (ssRNA)
RNA: GGGAGUUCUACAGUCCGACGAUCGCUUCGAUAUCCGCAUGCUACUCUUUCUCCCAUGGUUCUGAGCAGGCGACUGUCAAGGAAGUGUGUUGUCAGUUCACUGGAGGAGGAGCUGAGAUGUGCACCCUUUUAAAUGAACAUGGGGUGGUGAUGGUGCCUUAACAAUCUUGACACUAAGGUGAAGCAAGCAAGUAAGGUGUGUGCCUCUGGGAAGACAGGAGUCGGAAGCCAAGGUGUGUGGCAACAGUCUGGAAGAGAGCUUUUGGUAAUCAUACCGUCUUCAGUGACAAGGCAACAAUGCUGUCUCUUGCGGUCGCACUAGUGUGGAAUUCUCGGGUGUCAAGG
B10: ENSMUSG00000031028.479|Tub|35:40;147:153;184:190 (ssRNA)
RNA: GGGAGUUCUACAGUCCGACGAUCGCUUCGAUAUCCGCAUGCUACUCCCAUGGUUCUGAGCAGGCGACUGUCAAGGAACACACAUGUCAGUUCACUGGAGGAGGAGCUGAGAUGUGCACCCUUUUAAAUGAACAUGGGGUGGUGAUGGUGCCUUAACAAUCUUGACACUAAGGUGAAGCAAGCAAGUAAGCACACACCCUCUGGGAAGACAGGAGUCGGAAGCCAAGCACACACGCAACAGUCUGGAAGAGAGCUUUUGGUAAUCAUACCGUCUUCAGUGACAAGGCAACAAUGCUGUAAAGUGCUCUUGCGGUCGCACUAGUGUGGAAUUCUCGGGUGUCAAGG
B11: ENSMUSG00000031028.482|Tub|17:22;129:135;166:172 (ssRNA)
RNA: GGGAGUUCUACAGUCCGACGAUCGCUUCGAUAUCCGCAUGCUAGGCGACUGUCAAGGAACACACAUGUCAGUUCACUGGAGGAGGAGCUGAGAUGUGCACCCUUUUAAAUGAACAUGGGGUGGUGAUGGUGCCUUAACAAUCUUGACACUAAGGUGAAGCAAGCAAGUAAGCACACACCCUCUGGGAAGACAGGAGUCGGAAGCCAAGCACACACGCAACAGUCUGGAAGAGAGCUUUUGGUAAUCAUACCGUCUUCAGUGACAAGGCAACAAUGCUGUAAAGUGGGUUUGUUUGGUUUUGUUCUCUUGCGGUCGCACUAGUGUGGAAUUCUCGGGUGUCAAGG
B12: ENSMUSG00000031028.482|Tub (ssRNA)
RNA: GGGAGUUCUACAGUCCGACGAUCGCUUCGAUAUCCGCAUGCUAGGCGACUGUCAAGGAAGUGUGUUGUCAGUUCACUGGAGGAGGAGCUGAGAUGUGCACCCUUUUAAAUGAACAUGGGGUGGUGAUGGUGCCUUAACAAUCUUGACACUAAGGUGAAGCAAGCAAGUAAGGUGUGUGCCUCUGGGAAGACAGGAGUCGGAAGCCAAGGUGUGUGGCAACAGUCUGGAAGAGAGCUUUUGGUAAUCAUACCGUCUUCAGUGACAAGGCAACAAUGCUGUAAAGUGGGUUUGUUUGGUUUUGUUCUCUUGCGGUCGCACUAGUGUGGAAUUCUCGGGUGUCAAGG
B13: ENSMUSG00000031028.484|Tub (ssRNA)
RNA: GGGAGUUCUACAGUCCGACGAUCGCUUCGAUAUCCGCAUGCUAGGAAGUGUGUUGUCAGUUCACUGGAGGAGGAGCUGAGAUGUGCACCCUUUUAAAUGAACAUGGGGUGGUGAUGGUGCCUUAACAAUCUUGACACUAAGGUGAAGCAAGCAAGUAAGGUGUGUGCCUCUGGGAAGACAGGAGUCGGAAGCCAAGGUGUGUGGCAACAGUCUGGAAGAGAGCUUUUGGUAAUCAUACCGUCUUCAGUGACAAGGCAACAAUGCUGUAAAGUGGGUUUGUUUGGUUUUGUUUUUUCUUUCUCUCUCUUGCGGUCGCACUAGUGUGGAAUUCUCGGGUGUCAAGG
B14: ENSMUSG00000031028.480|Tub (ssRNA)
RNA: GGGAGUUCUACAGUCCGACGAUCGCUUCGAUAUCCGCAUGCUAUGGUUCUGAGCAGGCGACUGUCAAGGAAGUGUGUUGUCAGUUCACUGGAGGAGGAGCUGAGAUGUGCACCCUUUUAAAUGAACAUGGGGUGGUGAUGGUGCCUUAACAAUCUUGACACUAAGGUGAAGCAAGCAAGUAAGGUGUGUGCCUCUGGGAAGACAGGAGUCGGAAGCCAAGGUGUGUGGCAACAGUCUGGAAGAGAGCUUUUGGUAAUCAUACCGUCUUCAGUGACAAGGCAACAAUGCUGUAAAGUGGGUUUGCUCUUGCGGUCGCACUAGUGUGGAAUUCUCGGGUGUCAAGG
B15: ENSMUSG00000031028.483|Tub (ssRNA)
RNA: GGGAGUUCUACAGUCCGACGAUCGCUUCGAUAUCCGCAUGCUAUGUCAAGGAAGUGUGUUGUCAGUUCACUGGAGGAGGAGCUGAGAUGUGCACCCUUUUAAAUGAACAUGGGGUGGUGAUGGUGCCUUAACAAUCUUGACACUAAGGUGAAGCAAGCAAGUAAGGUGUGUGCCUCUGGGAAGACAGGAGUCGGAAGCCAAGGUGUGUGGCAACAGUCUGGAAGAGAGCUUUUGGUAAUCAUACCGUCUUCAGUGACAAGGCAACAAUGCUGUAAAGUGGGUUUGUUUGGUUUUGUUUUUUCUCUCUUGCGGUCGCACUAGUGUGGAAUUCUCGGGUGUCAAGG
B16: ENSMUSG00000031028.479|Tub (ssRNA)
RNA: GGGAGUUCUACAGUCCGACGAUCGCUUCGAUAUCCGCAUGCUACUCCCAUGGUUCUGAGCAGGCGACUGUCAAGGAAGUGUGUUGUCAGUUCACUGGAGGAGGAGCUGAGAUGUGCACCCUUUUAAAUGAACAUGGGGUGGUGAUGGUGCCUUAACAAUCUUGACACUAAGGUGAAGCAAGCAAGUAAGGUGUGUGCCUCUGGGAAGACAGGAGUCGGAAGCCAAGGUGUGUGGCAACAGUCUGGAAGAGAGCUUUUGGUAAUCAUACCGUCUUCAGUGACAAGGCAACAAUGCUGUAAAGUGCUCUUGCGGUCGCACUAGUGUGGAAUUCUCGGGUGUCAAGG

The full ranking holds about 9,900 sequences; the median of “r (bound/input frequency ratio)” is about 0.7, and the highest 2% start at about 6.5. The entries come from a sample that favours the highest values as a whole.

The target of this assay is TDP-43 (Homo sapiens, UniProt Q13148 1-414). Put plainly: RNA Bind-n-Seq with designed 260-mer pool; 25 mM Tris-HCl, 150 mM KCl, 3 mM MgCl2, BSA (printed 500 mg/mL), 20 units/mL SUPERase IN; pH not stated; 500 nM RNA pool, 1 h, 4 C; TDP-43 5, 50, 500 nM; high values mean tight binding. The note with it: protein: recombinant; tags: SBP (GST cleaved off with PreScission; pGEX-GST-SBP). An outline of the steps: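 Recombinant SBP-tagged TDP-43 at 5, 50 or 500 nM was captured on streptavidin beads, then incubated 1 h at 4 °C with 500 nM of an in vitro-transcribed 260-nt 3′ UTR oligo pool in 25 mM Tris-HCl, 150 mM KCl, 3 mM MgCl2, BSA and SUPERase IN. Bound RNA was washed, eluted with biotin, reverse transcribed, PCR-amplified and sequenced. Binding is R, each oligo's mapped-read-normalized abundance in the bound sample divided by its abundance in input. Duplicates used two independent protein batches.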
TDP-43, sequence (Q13148 whole entry): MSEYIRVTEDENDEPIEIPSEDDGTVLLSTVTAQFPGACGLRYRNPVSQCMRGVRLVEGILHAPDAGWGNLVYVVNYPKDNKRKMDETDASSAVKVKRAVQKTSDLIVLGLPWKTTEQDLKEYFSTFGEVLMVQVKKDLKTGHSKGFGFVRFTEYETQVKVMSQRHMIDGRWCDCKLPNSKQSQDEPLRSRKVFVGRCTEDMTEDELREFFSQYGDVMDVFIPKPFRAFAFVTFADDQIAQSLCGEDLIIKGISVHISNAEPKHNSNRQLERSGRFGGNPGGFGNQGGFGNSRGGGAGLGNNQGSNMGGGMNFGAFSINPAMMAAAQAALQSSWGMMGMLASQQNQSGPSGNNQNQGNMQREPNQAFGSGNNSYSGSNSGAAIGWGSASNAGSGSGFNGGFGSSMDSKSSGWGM
As to B1, the binding signal is 0.745 R (bound/input frequency ratio).

Consider B2, for which the binding signal was 1.02 R (bound/input frequency ratio).

For the molecule B3, the binding signal was 0.142 R (bound/input frequency ratio).

Regarding B4, the binding signal was 0.294 R (bound/input frequency ratio).

For B5, the binding signal is 1.41 R (bound/input frequency ratio).

For B6, the binding signal is 0.306 R (bound/input frequency ratio).

As to B7, the binding signal is 0.319 R (bound/input frequency ratio).

On to B8, for which the binding signal was 5.19 R (bound/input frequency ratio).

On to B9, for which the binding signal is 2.52 R (bound/input frequency ratio).

For the molecule B10, the binding signal was 0.829 R (bound/input frequency ratio).

With B11, the binding signal was 1.47 R (bound/input frequency ratio).

On to B12, for which the binding signal is 6.54 R (bound/input frequency ratio).

B13: the binding signal was 4.79 R (bound/input frequency ratio).

For B14, the binding signal was 6.51 R (bound/input frequency ratio).

Take B15: the binding signal is 3.98 R (bound/input frequency ratio).

With B16, the binding signal is 6.66 R (bound/input frequency ratio).
